According to PubChem BioAssay (Tox21):
Records with an inconclusive call do not appear. The source made the active and inactive calls. Unless noted, the call rests on the fitted dose curve; in most records, active means well fitted curve in the direction sought with a large enough effect in the repeat runs; inconclusive means weak or mixed curves; inactive means no such curve, though single readings can be large; an effect the other way counts as inactive or inconclusive.

What was measured:
[1] = qHTS assay to identify small molecule antagonists of the thyroid receptor (TR) signaling pathway (AID 743065); further: series mostly up to about 70 µM; nearly all actives have a fitted effect of over 55% in size
Procedure, shortened: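 Antagonism measured as loss of luciferase signal in GH3 cells stably carrying a TRE-luciferase reporter, co-treated with compound and T3 (1 nM final) for 23.5 h at 37 C. Viability was read in the same well by CellTiter-Fluor.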

[2] = system: thyroid hormone receptor (rat, GH3 cells); test: qHTS assay to identify small molecule agonists of the thyroid receptor (TR) signaling pathway (AID 743066; calls by dose curve)
[3] = qHTS assay to identify small molecule antagonists of the estrogen receptor alpha (ER-alpha) signaling pathway - cell viability counter screen (AID 743074; calls by dose curve;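 further: HEK293 cells carrying ER-alpha-UAS-bla reporter stimulated with 17beta-estradiol; nearly all actives have a fitted effect of over 45% in size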)
[4] = qHTS assay to identify small molecule antagonists of the estrogen receptor alpha (ER-alpha) signaling pathway using the BG1 cell line - cell viability counter screen (AID 743081);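 further: compound given together with 17beta-estradiol as the ER stimulus; series mostly up to about 70 µM; nearly all actives have a fitted effect of over 45% in size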
[5] = target: Aromatase (Homo sapiens) (UniProt P11511); test: qHTS assay to identify aromatase inhibitors (AID 743083); further: series mostly up to about 70 µM; nearly all actives have a fitted effect of over 55% in size
Sequence of Aromatase (Homo sapiens) (P11511 whole entry, looked up): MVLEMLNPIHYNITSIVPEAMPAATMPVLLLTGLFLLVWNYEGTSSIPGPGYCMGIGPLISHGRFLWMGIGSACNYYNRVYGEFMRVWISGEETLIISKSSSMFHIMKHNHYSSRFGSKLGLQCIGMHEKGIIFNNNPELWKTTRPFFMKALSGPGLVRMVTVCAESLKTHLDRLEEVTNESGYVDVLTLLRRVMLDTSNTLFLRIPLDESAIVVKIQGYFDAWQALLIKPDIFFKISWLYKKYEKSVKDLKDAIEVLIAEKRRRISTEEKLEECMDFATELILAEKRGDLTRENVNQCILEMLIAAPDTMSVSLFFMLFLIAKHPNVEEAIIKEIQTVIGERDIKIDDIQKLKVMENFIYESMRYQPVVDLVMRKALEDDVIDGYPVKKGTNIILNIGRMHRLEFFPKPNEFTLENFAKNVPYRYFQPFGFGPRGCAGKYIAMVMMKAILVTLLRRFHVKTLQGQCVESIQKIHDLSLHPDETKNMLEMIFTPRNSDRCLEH

[6] = qHTS assay to identify aromatase inhibitors - cell viability counter screen (AID 743084);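 further: cells stimulated with testosterone during compound exposure; nearly all actives have a fitted effect of over 55% in size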
[7] = qHTS assay to identify small molecule that activate the aryl hydrocarbon receptor (AhR) signaling pathway - cell viability counter screen (AID 743086);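 further: HepG2 liver cells carrying the AhR DRE luciferase reporter; series mostly up to about 70 µM; nearly all actives have a fitted effect of over 45% in size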
Procedure, shortened: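 Cytotoxicity counter screen: CellTiter-Fluor signal (30 min, 37 C) in 4000 HepG2 cells/well carrying the DRE-luciferase reporter, following 24 h compound exposure at 37 C.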

[8] = target: Peroxisome proliferator-activated receptor gamma (Homo sapiens) (UniProt P37231); test: qHTS assay to identify small molecule agonists of the peroxisome proliferator-activated receptor gamma (PPARg) signaling pathway (AID 743094; active means well fitted activation curve with a large enough effect in the signal ratio in the repeat runs, not every such curve was filed as active; the % refers to the signal ratio)
Sequence of Peroxisome proliferator-activated receptor gamma (Homo sapiens) (P37231 whole entry, looked up): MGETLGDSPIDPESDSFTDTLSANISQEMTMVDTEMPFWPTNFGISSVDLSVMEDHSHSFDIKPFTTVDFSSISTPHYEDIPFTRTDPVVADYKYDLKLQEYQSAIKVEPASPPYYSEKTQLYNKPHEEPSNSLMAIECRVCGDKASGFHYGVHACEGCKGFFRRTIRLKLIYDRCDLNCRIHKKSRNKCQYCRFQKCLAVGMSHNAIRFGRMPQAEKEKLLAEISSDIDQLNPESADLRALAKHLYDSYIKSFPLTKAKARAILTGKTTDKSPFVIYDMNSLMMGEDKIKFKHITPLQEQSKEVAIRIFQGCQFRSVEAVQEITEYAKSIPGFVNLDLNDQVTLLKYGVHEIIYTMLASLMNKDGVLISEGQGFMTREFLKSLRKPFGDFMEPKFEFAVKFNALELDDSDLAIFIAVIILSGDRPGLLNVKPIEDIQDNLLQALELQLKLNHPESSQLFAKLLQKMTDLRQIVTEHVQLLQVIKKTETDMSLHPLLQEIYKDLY
Procedure, shortened: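 Following 5 h plating at 37C, PPARg-bla HEK293H cells receive compound or DMSO for 17 h; fluorescence intensity is recorded after LiveBLAzer B/G loading for 1 h at room temperature.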

[9] = target: Peroxisome proliferator-activated receptor gamma (Homo sapiens) (UniProt P37231); test: qHTS assay to identify small molecule antagonists of the peroxisome proliferator-activated receptor gamma (PPARg) signaling pathway (AID 743191; calls by dose curve; further: series mostly up to about 63 µM; nearly all actives have a fitted effect of over 30% in size)
Procedure, shortened: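 Beta-lactamase reporter under UAS control in HEK293H PPARg-bla cells; compound treatment 17 h at 37C. Read-out: fluorescence intensity after 1 h room-temperature incubation with LiveBLAzer B/G FRET substrate.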

[10] = qHTS assay to identify small molecule antagonists of the peroxisome proliferator-activated receptor gamma (PPARg) signaling pathway - cell viability counter screen (AID 743194); further: nearly all actives have a fitted effect of over 55% in size
Procedure, shortened: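 Viability was measured as CellTiter-Glo luminescence in GeneBLAzer PPARg UAS-bla HEK293H cells. These cells had been exposed 17 h at 37 C to compounds together with rosiglitazone at 50 nM final, with the beta-lactamase readout taken in the same wells.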

[11] = qHTS assay for small molecule agonists of the antioxidant response element (ARE) signaling pathway (AID 743202; active means well fitted activation curve with a large enough effect in the signal ratio in the repeat runs, not every such curve was filed as active; the % refers to the signal ratio)
Procedure, shortened: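 Quantitative high-throughput format in HepG2 cells bearing an integrated ARE-beta-lactamase reporter. Compound exposure lasted 16 h at 37 C, and fluorescence was read 2 h after adding LiveBLAzer B/G substrate at room temperature.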

[12] = qHTS assay for small molecule agonists of the antioxidant response element (ARE) signaling pathway - cell viability counter screen (AID 743203; calls by dose curve; further: nearly all actives have a fitted effect of over 55% in size)
Procedure, shortened: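 Compounds in DMSO were pinned onto ARE-bla HepG2 cells plated 5 hrs earlier at 2,000 cells/well. Sixteen hours later at 37C/5% CO2, CellTiter-Glo was added and luminescence measured after 30 min at room temperature.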

[13] = qHTS assay for small molecule activators of the heat shock response signaling pathway - cell viability counter screen (AID 743209); further: nearly all actives have a fitted effect of over 50% in size
Procedure, shortened: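 Counter screen for cytotoxicity in HeLa HSE-bla reporter cells. Treatment was 5 h at 37 C; viability was detected by luminescent ATP assay (CellTiter-Glo) in the same wells as the beta-lactamase read.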

[14] = qHTS assay to identify small molecule agonists of the peroxisome proliferator-activated receptor delta (PPARd) signaling pathway - cell viability counter screen (AID 743211); further: nearly all actives have a fitted effect of over 55% in size
Procedure, shortened: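 In the same wells used for beta-lactamase reporter measurement, cytotoxicity is scored by CellTiter-Glo. HEK293H PPARd-bla cells receive compound for 17 h at 37C following a 5 h settling period.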

[15] = qHTS assay for small molecule activators of the heat shock response signaling pathway (AID 743210; active means well fitted activation curve with a large enough effect in the signal ratio in the repeat runs, with a control signal flat, not every such curve was filed as active; the % refers to the signal ratio;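 further: HeLa cells with beta-lactamase reporter driven by heat shock elements; series mostly up to about 63 µM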)
Procedure, shortened: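 HeLa HSE-bla cells, overnight plating; cpd in DMSO 5 h, 37 C; LiveBLAzer B/G FRET substrate 2.5 h RT; fluorescence intensity read.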

[16] = target: Aryl hydrocarbon receptor (Homo sapiens) (UniProt P35869); test: qHTS assay to identify small molecule that activate the aryl hydrocarbon receptor (AhR) signaling pathway (AID 743085);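 further: HG2L7.5c1 human HepG2 liver cells with stably integrated DRE-driven firefly reporter; series mostly up to about 70 µM; nearly all actives have a fitted effect of over 15% in size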
Sequence of Aryl hydrocarbon receptor (Homo sapiens) (P35869 whole entry, looked up): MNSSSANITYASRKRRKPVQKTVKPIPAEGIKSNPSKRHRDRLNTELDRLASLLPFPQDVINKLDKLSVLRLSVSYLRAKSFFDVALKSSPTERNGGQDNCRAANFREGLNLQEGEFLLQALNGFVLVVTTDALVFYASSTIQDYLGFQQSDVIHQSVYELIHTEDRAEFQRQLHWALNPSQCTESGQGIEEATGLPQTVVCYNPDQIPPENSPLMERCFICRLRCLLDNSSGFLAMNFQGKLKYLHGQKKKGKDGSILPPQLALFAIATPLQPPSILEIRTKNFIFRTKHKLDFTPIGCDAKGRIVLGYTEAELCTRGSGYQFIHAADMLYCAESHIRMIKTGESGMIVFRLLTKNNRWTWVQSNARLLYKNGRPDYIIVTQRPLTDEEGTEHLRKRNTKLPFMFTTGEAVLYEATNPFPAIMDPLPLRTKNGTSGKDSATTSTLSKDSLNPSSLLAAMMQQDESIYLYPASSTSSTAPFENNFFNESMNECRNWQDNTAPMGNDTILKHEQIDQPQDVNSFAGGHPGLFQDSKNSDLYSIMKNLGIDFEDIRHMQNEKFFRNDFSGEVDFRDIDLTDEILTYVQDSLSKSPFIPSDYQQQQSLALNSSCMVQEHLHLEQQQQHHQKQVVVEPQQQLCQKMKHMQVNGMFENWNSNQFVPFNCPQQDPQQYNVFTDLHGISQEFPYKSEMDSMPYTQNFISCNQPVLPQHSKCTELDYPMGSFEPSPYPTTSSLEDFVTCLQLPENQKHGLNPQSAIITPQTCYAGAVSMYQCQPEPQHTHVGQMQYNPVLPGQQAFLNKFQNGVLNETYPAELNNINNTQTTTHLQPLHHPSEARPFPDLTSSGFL
Procedure, shortened: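 Stably transfected human liver carcinoma cells (HG2L7.5c1; 20 DRE-firefly luciferase) were incubated 5 h, dosed, and kept 24 h at 37C. Agonism was scored from increased luciferase luminescence.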

[17] = target: Estrogen receptor (Homo sapiens) (UniProt P03372); test: qHTS assay to identify small molecule antagonists of the estrogen receptor alpha (ER-alpha) signaling pathway (AID 743069; active means well fitted curve in the direction sought with a large enough effect in the signal ratio in the repeat runs, not every such curve was filed as active; the % refers to the signal ratio)
Sequence of Estrogen receptor (Homo sapiens) (P03372 whole entry, looked up): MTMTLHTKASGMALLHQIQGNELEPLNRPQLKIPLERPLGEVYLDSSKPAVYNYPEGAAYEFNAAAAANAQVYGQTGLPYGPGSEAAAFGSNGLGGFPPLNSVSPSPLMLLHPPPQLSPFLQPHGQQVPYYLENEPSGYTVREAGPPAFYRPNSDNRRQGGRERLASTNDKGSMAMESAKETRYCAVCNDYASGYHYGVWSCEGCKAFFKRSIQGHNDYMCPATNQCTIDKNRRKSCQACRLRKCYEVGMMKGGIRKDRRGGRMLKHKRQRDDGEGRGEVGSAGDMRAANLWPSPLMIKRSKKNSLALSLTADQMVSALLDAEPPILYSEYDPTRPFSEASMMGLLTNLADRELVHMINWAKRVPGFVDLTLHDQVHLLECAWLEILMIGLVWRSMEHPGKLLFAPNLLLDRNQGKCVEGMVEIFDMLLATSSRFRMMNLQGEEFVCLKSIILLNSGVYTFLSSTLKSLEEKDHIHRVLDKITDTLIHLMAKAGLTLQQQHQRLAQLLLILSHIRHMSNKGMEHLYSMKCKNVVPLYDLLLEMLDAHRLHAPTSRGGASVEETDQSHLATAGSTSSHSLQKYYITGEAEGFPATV
Procedure, shortened: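 ER-alpha-UAS-bla GripTite HEK293 line; 2% charcoal-stripped FBS overnight; plated, 4 hr 37C/5% CO2; cpd in DMSO + 17beta-estradiol, 18 hr 37C; LiveBLAzer B/G FRET substrate 2 hr RT; fluorescence intensity.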

[18] = target: Estrogen receptor (Homo sapiens) (UniProt P03372); test: qHTS assay to identify small molecule agonists of the estrogen receptor alpha (ER-alpha) signaling pathway (AID 743075; calls by dose curve;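 further: HEK293 GripTite cells with ER-alpha and UAS-driven beta-lactamase reporter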)
[19] = target: Estrogen receptor (Homo sapiens) (UniProt P03372); test: qHTS assay to identify small molecule agonists of the estrogen receptor alpha (ER-alpha) signaling pathway using the BG1 cell line (AID 743079); further: nearly all actives have a fitted effect of over 20% in size
[20] = qHTS assay to identify small molecule antagonists of the estrogen receptor alpha (ER-alpha) signaling pathway using the BG1 cell line (AID 743080; calls by dose curve;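 further: BG1 cells stimulated with 17beta-estradiol alongside compound; series mostly up to about 70 µM; nearly all actives have a fitted effect of over 25% in size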)
Procedure, shortened: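 Luminescence from a 4×ERE-luciferase reporter in BG1-Luc-4E2 cells served as read-out. Cells, pre-cultured 5 days in stripped-serum phenol-red-free medium, were exposed to compound with 17beta-estradiol co-stimulation for 21.5 h at 37 C.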

Measured: Potency

CC(=O)OC(C)=O
inactive: [1] | [2] | [3] | [4] | [5] | [6] | [7] | [8] | [9] | [10] | [11] | [12] | [13] | [14]

O=NN(CCCl)C(=O)NC1CCCCC1
inactive: [1] | [2] | [3] | [4] | [5] | [6] | [7] | [8] | [10] | [11] | [12] | [13] | [15] | [14]

COc1ccc(CCO)cc1
inactive: [1] | [2] | [3] | [4] | [5] | [6] | [16] | [7] | [8] | [11] | [12] | [13] | [15] | [14]

CC(C)[C@H]1CC[C@H](C)C[C@@H]1O
inactive: [1] | [2] | [3] | [4] | [5] | [6] | [16] | [7] | [8] | [10] | [11] | [12] | [13] | [14]

CCCCC1CCC(O)CC1 (stereo not drawn)
inactive: [1] | [2] | [3] | [4] | [5] | [6] | [7] | [8] | [9] | [11] | [12] | [13] | [15] | [14]

O=C(Cl)c1ccccc1[N+](=O)[O-]
inactive: [1] | [2] | [3] | [4] | [5] | [6] | [7] | [8] | [9] | [10] | [11] | [12] | [13] | [15] | [14]

CCCCCC/C=C/C(=O)OC
inactive: [1] | [2] | [3] | [4] | [5] | [6] | [16] | [7] | [8] | [11] | [12] | [13] | [15] | [14]

CN1CCOC(c2ccccc2)c2ccccc2C1 (stereo not drawn)
inactive: [1] | [2] | [3] | [4] | [5] | [6] | [7] | [8] | [9] | [11] | [12] | [13] | [15] | [14]

COS(=O)(=O)O
inactive: [1] | [2] | [3] | [4] | [5] | [6] | [16] | [10] | [11] | [12] | [13] | [14]

C=C(C)[C@@H]1CC=C(C)C(=O)C1
inactive: [1] | [2] | [3] | [4] | [5] | [6] | [7] | [8] | [11] | [12] | [13] | [15] | [14]

CNCCS(=O)(=O)O
inactive: [1] | [2] | [3] | [4] | [5] | [6] | [16] | [8] | [9] | [10] | [11] | [13] | [15] | [14]

CC(=O)O[C@H]1C[C@@H]2CC[C@@]1(C)C2(C)C
inactive: [3] | [4] | [5] | [6] | [16] | [7] | [8] | [9] | [11] | [12] | [13] | [14]

COc1cc(OC)nc(O[C@H](C(=O)O)C(OC)(c2ccccc2)c2ccccc2)n1
inactive: [10] | [11] | [13] | [14]

CC(=O)C(C)O (stereo not drawn)
inactive: [3] | [4] | [5] | [6] | [16] | [7] | [8] | [9] | [10] | [11] | [12] | [13] | [15] | [14]

O=C1NC(c2ccccc2)(c2ccccc2)C(=O)N1COP(=O)(O)O
inactive: [9] | [10] | [11] | [12] | [13] | [15] | [14]

COCCc1ccccn1
inactive: [9] | [11] | [12] | [15] | [14]

[O-][n+]1cccc(/C(Cl)=N/OC[C@@H](O)CN2CCCCC2)c1
inactive: [10] | [11] | [12] | [13] | [14]

CCOc1ccccc1OCC1CNCCO1 (stereo not drawn)
inactive: [9] | [10] | [11] | [13] | [15] | [14]

CN(C)CCN(C)CCO
inactive: [17] | [3] | [18] | [19] | [20] | [4] | [5] | [6] | [16] | [7] | [8] | [9] | [10] | [12] | [13] | [15] | [14]

CCN(CC)CCN
inactive: [9] | [10] | [11] | [12] | [13] | [14]

COC(=O)CCCCC(CCSS/C(CCO)=C(\C)N(C=O)Cc1cnc(C)nc1N)SC(C)=O (stereo not drawn)
inactive: [9] | [11] | [12] | [13] | [15] | [14]

CCCC(=O)Nc1ccc(OCC(O)CNC(C)C)c(C(C)=O)c1 (stereo not drawn)
inactive: [17] | [3] | [18] | [19] | [20] | [4] | [5] | [6] | [16] | [7] | [8] | [10] | [11] | [12] | [13] | [15] | [14]

CCC(C(=O)OCCN1CCOC(c2ccccc2)C1C)c1ccccc1 (stereo not drawn)
inactive: [10] | [11] | [13] | [15] | [14]

C=CCOC(=O)CCCCCC
inactive: [3] | [4] | [5] | [6] | [7] | [8] | [10] | [11] | [12] | [13] | [15] | [14]
